Source: PubChem BioAssay (EPA / NIEHS)
Results filed as inconclusive are left out. Calls of active or inactive are those of the source. How the source made its calls: active means hit-call score of the fitted dose curve at least 0.9, where 1 is the maximum; inconclusive means response in the unintended direction; inactive means score below 0.9.

target: rat Androgen Receptor (AR), Ar (gene 24208) (UniProt P15207); assay: NVS_NR_rAR: NovaScreen (NVS) Nuclear Receptor Binding Assay for rat Androgen Receptor (AR) (AID 2283366)
Sequence (P15207 whole entry, looked up): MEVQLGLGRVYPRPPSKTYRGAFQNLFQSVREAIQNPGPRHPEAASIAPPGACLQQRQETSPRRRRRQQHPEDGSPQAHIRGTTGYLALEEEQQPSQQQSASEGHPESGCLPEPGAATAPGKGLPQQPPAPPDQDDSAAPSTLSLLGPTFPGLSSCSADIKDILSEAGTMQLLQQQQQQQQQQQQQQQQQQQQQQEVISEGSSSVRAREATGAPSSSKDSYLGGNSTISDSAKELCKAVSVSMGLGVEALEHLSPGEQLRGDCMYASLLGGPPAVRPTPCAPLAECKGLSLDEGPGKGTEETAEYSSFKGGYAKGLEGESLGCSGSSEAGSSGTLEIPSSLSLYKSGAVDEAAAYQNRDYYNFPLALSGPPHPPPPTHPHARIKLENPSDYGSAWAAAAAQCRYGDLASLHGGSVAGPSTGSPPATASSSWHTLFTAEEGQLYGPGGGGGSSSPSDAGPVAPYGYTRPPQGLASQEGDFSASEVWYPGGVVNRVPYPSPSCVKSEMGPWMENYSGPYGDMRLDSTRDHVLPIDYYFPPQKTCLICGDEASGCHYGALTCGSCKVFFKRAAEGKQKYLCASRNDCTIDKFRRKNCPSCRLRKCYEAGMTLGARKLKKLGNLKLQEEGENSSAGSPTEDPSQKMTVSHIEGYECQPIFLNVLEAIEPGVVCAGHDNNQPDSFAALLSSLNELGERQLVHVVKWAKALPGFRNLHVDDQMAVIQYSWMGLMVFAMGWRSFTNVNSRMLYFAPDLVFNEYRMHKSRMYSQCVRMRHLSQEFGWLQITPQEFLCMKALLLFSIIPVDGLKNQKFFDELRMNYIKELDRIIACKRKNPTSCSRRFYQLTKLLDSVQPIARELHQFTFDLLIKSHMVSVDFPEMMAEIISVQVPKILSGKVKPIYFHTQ
How it was run: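 Actives from a duplicate single-concentration (25 uM) primary run went on to concentration series. Displacement of radioligand was counted by filtration and scintillation, 18 h post-dose, using prostate extracts from testosterone-pretreated rats, with DMSO as baseline.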

| Structure (SMILES) | AC50 | outcome |
| --- | --- | --- |
| Clc1ccc(COC(Cn2ccnc2)c2ccc(Cl)cc2Cl)cc1 (centres undefined) | 6.9 µM (active) | – |
| CC(C)(C)CC(C)(C)c1ccc(O)cc1 | – | inactive |
| CC12CC1(C)C(=O)N(c1cc(Cl)cc(Cl)c1)C2=O (centres undefined) | – | inactive |
| O=C1C2(Cl)C3(Cl)C4(Cl)C(Cl)(Cl)C5(Cl)C3(Cl)C1(Cl)C5(Cl)C24Cl (centres undefined) | – | inactive |

target: Peroxisome proliferator-activated receptor gamma (Homo sapiens) (UniProt P37231); assay: NVS_NR_hPPARg: NovaScreen (NVS) Nuclear Receptor Binding Assay for human Peroxisome Proliferator-activated Receptor gamma (PPARg) (AID 2283370)
Sequence (P37231 whole entry, looked up): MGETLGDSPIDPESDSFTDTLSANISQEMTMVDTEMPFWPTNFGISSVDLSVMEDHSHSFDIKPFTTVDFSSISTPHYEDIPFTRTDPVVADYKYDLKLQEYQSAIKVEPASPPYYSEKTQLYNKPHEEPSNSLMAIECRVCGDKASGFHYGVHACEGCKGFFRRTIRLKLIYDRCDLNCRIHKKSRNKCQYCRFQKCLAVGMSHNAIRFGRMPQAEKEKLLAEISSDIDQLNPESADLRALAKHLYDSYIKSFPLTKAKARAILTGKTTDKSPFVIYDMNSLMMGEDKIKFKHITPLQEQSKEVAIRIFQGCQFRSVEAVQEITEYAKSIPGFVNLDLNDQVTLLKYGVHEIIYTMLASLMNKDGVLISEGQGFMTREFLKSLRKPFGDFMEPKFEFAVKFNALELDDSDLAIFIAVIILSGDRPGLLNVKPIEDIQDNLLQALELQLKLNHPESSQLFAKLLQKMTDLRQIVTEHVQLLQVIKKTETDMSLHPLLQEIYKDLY
How it was run: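 FP read-out, 2 h post-dose, cell-free extracted receptor protein. Signal loss vs DMSO negative control = binding activity. Single-conc duplicate HTS at 25 uM; concentration-response follow-up for actives.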

| Structure (SMILES) | outcome | AC50 |
| --- | --- | --- |
| C=CC#N | inactive | – |
| CCOP(=S)(OCC)Oc1nc(Cl)c(Cl)cc1Cl | inactive | – |
| C[C@H]1CCCC(=O)CCC/C=C/c2cc(O)cc(O)c2C(=O)O1 | – | 2.15 µM (active) |
| COP(=O)(OC)O/C(=C\Cl)c1cc(Cl)c(Cl)cc1Cl | inactive | – |
| CC(C)C1CCC(Cc2ccc(Cl)cc2)C1(O)Cn1cncn1 (centres undefined) | inactive | – |
| CC(C)(c1ccc(OCC2CO2)cc1)c1ccc(OCC2CO2)cc1 (centres undefined) | inactive | – |
| C=C(C)C(=O)[O][Sn]([CH2]CCC)([CH2]CCC)[CH2]CCC | – | 1.62 µM (active) |
| Cc1ccccc1C(=O)Nc1cccc(OC(C)C)c1 | inactive | – |
| CC(C)(OO)c1ccccc1 | inactive | – |
| Clc1ccc(C2(Cn3cncn3)CC(Br)CO2)c(Cl)c1 (centres undefined) | inactive | – |
| O=C1C2(Cl)C3(Cl)C4(Cl)C(Cl)(Cl)C5(Cl)C3(Cl)C1(Cl)C5(Cl)C24Cl (centres undefined) | inactive | – |

target: human Dopamine Transporter (DAT), SLC6A3 (gene 6531) (UniProt Q01959); assay: NVS_TR_hDAT: NovaScreen (NVS) Transporter Assay for human Dopamine Transporter (DAT) (AID 2283374);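 further: activity means loss of bound radioligand signal relative to DMSO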
Sequence (Q01959 whole entry, looked up): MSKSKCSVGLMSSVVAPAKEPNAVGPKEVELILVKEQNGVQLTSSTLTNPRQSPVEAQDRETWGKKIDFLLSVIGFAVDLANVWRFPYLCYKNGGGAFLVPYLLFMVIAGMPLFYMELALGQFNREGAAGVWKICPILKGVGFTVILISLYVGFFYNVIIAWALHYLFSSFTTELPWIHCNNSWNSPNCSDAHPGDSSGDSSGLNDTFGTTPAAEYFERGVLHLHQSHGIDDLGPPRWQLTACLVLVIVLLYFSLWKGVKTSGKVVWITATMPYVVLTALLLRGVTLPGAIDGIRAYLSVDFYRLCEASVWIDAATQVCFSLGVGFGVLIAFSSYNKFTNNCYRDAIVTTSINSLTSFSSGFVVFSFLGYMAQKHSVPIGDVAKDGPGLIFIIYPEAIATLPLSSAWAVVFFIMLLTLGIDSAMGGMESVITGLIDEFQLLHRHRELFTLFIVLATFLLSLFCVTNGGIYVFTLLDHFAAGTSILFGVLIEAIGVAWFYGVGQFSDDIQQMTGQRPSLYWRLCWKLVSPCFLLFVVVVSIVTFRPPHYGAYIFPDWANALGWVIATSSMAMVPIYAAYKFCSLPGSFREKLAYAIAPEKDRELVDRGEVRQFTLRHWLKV
How it was run: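 Duplicate single-point screening at 25 uM preceded concentration-series follow-up of actives. Binding was measured by competitive displacement of a radioligand from DAT protein, filter-counted by scintillation 1 h after dosing. Decrease relative to DMSO taken as activity.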

| Structure (SMILES) | outcome | AC50 |
| --- | --- | --- |
| Cn1sc(Cl)cc1=O | inactive | – |
| CC(C)(C)CC(C)(C)c1ccc(O)cc1 | – | 15.1 µM (active) |
| CC(=O)[O][Hg][c]1ccccc1 | – | 12.4 µM (active) |
| C=C(C)C(=O)[O][Sn]([CH2]CCC)([CH2]CCC)[CH2]CCC | – | 2.82 µM (active) |
